# Measurements taken from the supplement of paper PMC10338343.
# ± gives the standard deviation.
# Tested on: MILI (PIWIL2) piRISC loaded with L1MC piRNA (26 nt)
# Assay: pre-steady-state target cleavage rate (min^-1); guide: L1MC piRNA 5'p-UAACUAAAUACUAUGCAAGCUGUAGG; MIWI and MILI are mouse PIWI proteins and EfPiwi is from a freshwater sponge; tags in brackets are library labels; higher = faster piRNA-guided slicing of the target
# Settings: auxiliary factor: 500 nM mouse GTSF1
# Procedure, shortened: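 The pre-steady-state cleavage rate was derived from a burst-and-steady-state fit of Cleave-'n-Seq data. For these assays, 1 nM active affinity-purified piRISC loaded with a single synthetic guide was mixed with […] a transcribed, DNA-blocked target RNA library in HEPES–potassium acetate buffer at 33 °C, with or without 500 nM GTSF1 partner protein, for 0–8 or 0–960 min. Sequencing counts of uncleaved targets were normalised to depth and to weakly complementary targets, and k3 was capped at 0.0001 min^-1 after three trials were pooled.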
# 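Note: 1 nM active piRISC with 0.1 nM target library at 33 °C single turnover.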
row,Sequence,pre-steady-state target cleavage rate
1,UCCUGGUACACCUUGCAUAGUAUUUACUUA,0.108 ± 0.041
2,UCCUGGAUGUGCUUGCAUACUAUUUUGUUA,0.00854 ± 0.0058
3,UCCUGGAUCUCGUUGCAUAGUAUUUACAAA,0.0638 ± 0.014
4,UCCUGGAACACCUUGCAUAGUAUUUAGAUA,0.183 ± 0.043
5,UCCUGGUACAGCUUGCAUAGUUUUUAGAAA,0.0221 ± 0.011
6,UCCUGGUAGAGCUUGCAUAGUAUUUACAAA,0.015 ± 0.0066
7,UCCUGGUACAGCUUGCAUAGUAUAAACAAA,0.0195 ± 0.0074
8,UCCUGGAUGAGCUUGCAUAGAAUAUAGUUA,0.0218 ± 0.0083
9,UCCUCCUACAGCUUGCUAUGUAUUUAGUAA,0.021 ± 0.0069
10,UCCUGGUACAGCUUGCAAAGUAUAUAGUUA,0.0931 ± 0.016
11,UCCUGGUACAGCAUGCAUAGUAUUUUCAAA,0.0847 ± 0.026
12,UCCUGGAUGUGCUUGCAUAGUAUAAUGUUA,0.081 ± 0.022
13,UCCUGGAUCAGCUUGGUAAGUAUUUAGUAA,0.0371 ± 0.011
14,UCCUGCUACAGCAACCAUAGUAUUUAGUAA,0.35 ± 0.063
15,UCCUGGAACAGCUUGCAUAGUUAAUAGUAA,0.0133 ± 0.0056
16,UCCUGGAUGAGCUUGCAUAGUAUUUAGGUA,0.166 ± 0.04
17,UCCUGGAUGUCGUUGGAUAGUAUUUAGUUA,0.0108 ± 0.0042

row,Sequence,pre-steady-state target cleavage rate
1,UCCUGGAACAGCUUGCAUAGUAUAUACAAA,0.0873 ± 0.03
2,UCCUGGAUCAGCUUGCAAAGUAUUUAGAAA,0.0827 ± 0.015
3,UCCUGGAUGUCGAACGUAUCUAUAAUGUUA,< 0.0001
4,UCCUGGAUGUCCUUGCAUUGUAUUUACUUA,0.0534 ± 0.012
5,UCCUGGUACAGCUUGCAUAGUAAAUUCAAA,0.0147 ± 0.0074
6,UCCUGGAACAGCUUGCAUUCUAUUUAGUUA,0.0609 ± 0.014
7,UCCUGGUACAGCUUGCAUAGAAUAUAGUUA,0.102 ± 0.028
8,UCCUGGAUGAGCUUGCAUAGUAAUUUGUUA,0.0508 ± 0.018
9,UCCUGGAACAGCUUGCAUAGUAUUAACUUA,0.0356 ± 0.0096
10,UCCUGGAUGAGCUACCAUAGUAUUUAGAAA,0.00557 ± 0.0043
11,UCCUGGAUGAGCUUGCAUAGUAUAAUGAAA,0.00735 ± 0.0041
12,UCCUGGUACUCGUUGCAUAGUAUUUAGUAA,0.0635 ± 0.029
13,UCCUGGAUGUGCUUGCUUAGUAUUUACUUA,0.0644 ± 0.015
14,UCCUGCUACAGCUAGCAUAGUAUUUACAAA,0.0708 ± 0.018
15,UCCUGGAUCAGCUUGCUAAGUAUUUUCAAA,0.00483 ± 0.0036
16,UCCUGGUACUGCUUGCAUAGAAUUUAGUUA,0.0381 ± 0.017
17,UCCUGGAUGAGCUUGCAUUGUAUUUAGAUA,0.156 ± 0.038
